# High-throughput results from PubChem BioAssay.
# Vaccinia Venus: qHTS for Stage-Specific Inhibitors of Vaccinia Orthopoxvirus: Venus Reporter Primary qHTS. Vaccinia virus Venus reporter expression, fluorescence. Potency, µM (titrated, usually from 36.5 µM), inactives show at the top dose activity change, negative = inhibition, hits mostly inhibitors. hit rate 0.46% among 330,000; calls by dose curve; tested in A549 cells; further: potency means the concentration at half of the fitted maximal effect; nearly all actives have a fitted effect of over 30% in size
# Tb PYK inh: qHTS of Trypanosoma Brucei Inhibitors | Potency, µM (titrated, usually from 76.8 µM), without a hit: at the top dose activity, negative = inhibition, usual class: inhibitors | hit rate 0.12% among 410,000 | TbPYK enzyme, Kinase-Glo Plus ATP luminescence, 45 min; further: potency means the concentration at half of the fitted maximal effect; nearly all actives have a fitted effect of over 50% in size
#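 Enzyme and substrate buffer are dispensed first and compound is pin-transferred. ADP at 130 uM final then starts the reaction, which runs 45 min at room temperature. Detection reagent is added for 10 min before luminescence is imaged.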
# LmPK inh: qHTS Assay for Inhibitors of Leishmania Mexicana Pyruvate Kinase (LmPK). Potency, µM (titrated, usually from 57.5 µM), for inactives: top-dose activity change, negative = inhibition, actives largely listed as inhibitors. hit rate 0.37% among 290,000. purified LmPK, Kinase-Glo ATP luminescence, 1 h; further: potency means the concentration at half of the fitted maximal effect
# Target sequence (Q27686 whole entry, looked up): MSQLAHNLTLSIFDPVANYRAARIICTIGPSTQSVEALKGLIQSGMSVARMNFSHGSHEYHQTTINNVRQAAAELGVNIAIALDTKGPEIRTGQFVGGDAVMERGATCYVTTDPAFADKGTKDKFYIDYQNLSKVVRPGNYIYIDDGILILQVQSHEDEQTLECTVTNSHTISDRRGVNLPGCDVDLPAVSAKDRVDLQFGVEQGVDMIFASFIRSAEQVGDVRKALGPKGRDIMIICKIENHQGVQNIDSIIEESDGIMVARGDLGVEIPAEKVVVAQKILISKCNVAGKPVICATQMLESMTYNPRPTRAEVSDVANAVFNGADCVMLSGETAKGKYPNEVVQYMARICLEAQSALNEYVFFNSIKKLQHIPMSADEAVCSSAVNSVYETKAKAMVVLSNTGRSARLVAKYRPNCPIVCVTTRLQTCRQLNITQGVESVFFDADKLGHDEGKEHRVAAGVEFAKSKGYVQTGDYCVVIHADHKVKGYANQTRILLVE
#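 Purified LmPK (0.1 nM) with 0.5 mM PEP and 0.1 mM ADP in imidazole buffer pH 7.2 with MgCl2/KCl, 1 h at room temperature. ATP formed was read by luciferase luminescence and normalized to no-enzyme and uninhibited controls.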
# Vaccinia mCherry: qHTS for Stage-Specific Inhibitors of Vaccinia Orthopoxvirus: mCherry Reporter Primary qHTS | Vaccinia virus mCherry reporter infection, fluorescence | Potency, µM (series often up to 36.5 µM), for inactives: top-dose activity change, negative = inhibition, hits mostly inhibitors | hit rate 0.63% among 310,000; calls by dose curve; tested in A549 cells; further: potency means the concentration at half of the fitted maximal effect; nearly all actives have a fitted effect of over 35% in size
# HCMV antiviral: qHTS Assay for inhibitors of the human cytomegalovirus (HCMV) | AID 1259415, 2018 | hit rate 4.5% among 410,000 | HFF cells, HCMV-luciferase reporter, 72 h; active compounds read low | activity change, negative = inhibition, % at 57.5 µM; in the data active means activity change below about -60%; inconclusive means no clear call, values can overlap the other calls; inactive means above about -39%
#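 Compounds were evaluated in HFFs infected with an HCMV luciferase reporter virus (MOI 1 PFU/cell). Luciferase in lysates collected 72 h post infection served as the replication measure.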
# * marks the source's active call; other numbers are inactive results; i = inactive; ? = inconclusive; . = no result shown; [ ] = another dose, or the depositor's remark. Sampled rows, rich in hits. Any-hit rate of the full collection: about 5%. Unless noted, the call rests on the fitted dose curve; in most records, active means well fitted curve in the direction sought with a large enough effect; inconclusive means small, poorly fitted or top-dose-only effect, or another doubt; inactive means no such curve, though single readings can be large; an effect the other way counts as inactive or inconclusive. On the % scale 0 is the no-effect control and ±100 the full control effect.
SMILES,Vaccinia Venus,Tb PYK inh,LmPK inh,Vaccinia mCherry,HCMV antiviral
Cc1ccc(N2CCN(C(=O)c3cnn(-c4ccc(C)c(C)c4)c3C3CCNCC3)CC2)c(C)c1,?,6.4%,.,?,-97.0*
CC(C)C1N(c2ccccc2)C(N)=C(C#N)C1(C#N)C#N (stereo not given),-16.8%,1.0%,-1.3%,-10.5%,-65.6*
Cn1nnnc1SCCNCc1ccccc1OCc1ccccc1Cl,-2.6%,2.3%,5.5%,i,?
COc1ccccc1CNC(=O)c1ccc2[nH]c(C)c(C)c2c1,-13.1%,-9.6%,.,-8.9%,61.7
CN(C)c1ccc(/C=C/c2cccc3cc4ccccc4nc23)cc1,15.8µM*,.,.,11.2µM*,.
CCOC(=O)N1CCc2c(sc(NCc3cccc(F)c3)c2C(=O)Nc2ccc(OC)cc2OC)C1,-2.0%[7.34 µM],?,.,-5.3%[7.34 µM],-87.5*
CCOC(=O)c1sc(NC(=O)/C=C/c2ccc(OCC)cc2)c(C(=O)OCC)c1C,-0.1%,0.5%,.,7.4%,-16.6
CC(=O)c1c(C)[nH]c(C(=O)N2CCN(c3ccc(F)cc3)CC2)c1C,.,-6.0%,1.5%,.,-71.3*
CC1(C)CC2CC(C)(CN2S(=O)(=O)c2ccc(C(=O)Nc3cccc(S(=O)(=O)N4CCOCC4)c3)cc2)C1 (stereo not given),.,5.1%,9.6%,.,-91.5*
CCN(CC)S(=O)(=O)c1ccc(N2CCOCC2)c(NS(=O)(=O)c2cc(C(C)(C)C)ccc2C)c1,?,8.0%,0.2%,-8.5%,-68.8*
CN(CCC#N)C(=O)COC(=O)c1ccc2[nH]c3c(c2c1)CCCC3,1.6%,0.8%,1.0%,-11.4%,-72.6*
CN(C(=O)C1CC1)c1ccccc1,5.4%,-2.5%,.,-5.0%,4.0
COc1cccc(NC(=O)CCCCCn2nnc3ccccc3c2=O)c1,-7.1%,8.8%,6.2%,-13.0%,-26.4
COc1ccc(N(CC(=O)Nc2ccc3c(c2)OCO3)S(=O)(=O)c2ccc(F)cc2)cc1,-16.4%,-10.4%,0.5%,-18.1%,-76.0*
O=C1c2ccccc2C(=O)N1CC(=O)N1c2ccccc2CCc2ccccc21,-14.6%,1.8%,3.3%,-24.6%,33.1
COc1cccc(-c2ncn(CCc3ccccc3OC)c2C(C)C)c1,-13.2%,-11.6%,.,i,-100.9*
O=C(CSc1nc2ccc(F)cc2c(=O)n1-c1ccccc1)Nc1ccc2c(c1)CCC2,-15.0%,6.9%,.,i,?
COc1ccc(Nc2c3c(nc4ccc(NC(=O)c5cc(Cl)ccc5OC)cc24)CCCC3)cc1OC,?,4.2%,.,?,-107.6*
CCOc1ccc(Cl)cc1CSc1ncn[nH]1,-21.5%,-2.3%,2.3%,-1.5%,-67.7*
COC(=O)c1cc(C)nc2c1C(=O)C(=O)C=C2N1CCOCC1,4.47µM*,-12.2%,-9.9%,?,-93.1*
NC(=S)N/N=C/c1ccc(/C=N/NC(N)=S)cc1,.,6.3%,4.5%,.,-18.5
CCSc1nc(C)c(CC)c(C)c1C(N)=O,?,-13.2%,-9.5%,.,22.5
Cn1c2c(c(=O)n(C)c1=O)C(NC(=O)C(C)(C)C)(C(F)(F)F)C(=O)N2 (stereo not given),-6.1%,-4.6%,1.9%,-3.4%,-11.2
CCc1nn(C(C)C(=O)N2CCc3ccccc3C2)c(=O)c2cc3occc3n12 (stereo not given),-16.4%,-2.4%,11.0%,-6.2%,-14.6
CN(C)S(=O)(=O)c1ccc(C(=O)Nc2ccccc2[N+](=O)[O-])cc1,-22.1%,-11.9%,3.9%,-8.6%,-65.0*
SMILES,Vaccinia Venus,Tb PYK inh,LmPK inh,Vaccinia mCherry,HCMV antiviral
COc1cccc(/C=C/c2ccc3cccc(O)c3n2)c1OC,?,2.2%,-5.4%,?,2.3
COc1ccc([C@H]2C[C@H](n3cc(C4CC4)nn3)[C@@H](O)CN2CC2CCCCC2)cc1,-20.0%,3.0%,.,i,?
NS(=O)(=O)c1ccc(CCNC(=O)CNCCc2ccc(C(F)(F)F)cc2)cc1,.,4.3%,-1.2%,.,-61.4*
COCCCNC(=O)c1csc([C@@H]2C[C@H](O)[C@@H](CO)O2)n1,-6.3%,1.0%,.,-3.0%,0.8
CC(NCC(O)c1ccc([N+](=O)[O-])cc1)C12CC3CC(CC(C3)C1)C2 (stereo not given),?,1.4%,-0.6%,?,?
CCc1ccc2oc(C(=O)N3CCN(c4ccc(OC)cc4)CC3)cc(=O)c2c1,-25.5%,-0.2%,-0.6%,-27.8%,-62.6*
O=C(NC1CCCCC1)N1CCC(c2nc(-c3ccc(S(=O)(=O)N4CCCC4)cc3)no2)CC1,-1.4%,-3.2%,2.3%,-12.4%,-61.8*
CCOc1ccc2[nH]c3c(N4CCN(C(=O)c5ccco5)CC4)ncnc3c2c1,-24.1%,8.8%,1.3%,12.6µM*,-31.2
Cn1nc(C(=O)Nc2ccc3c(c2)OCCO3)c2ccccc2c1=O,.,-12.1%,.,.,120.2
CCOC(=O)C(C)/C(C)=N/NC(N)=S (stereo not given),?,-4.4%,1.1%,22.4µM*,?
CN1C(=O)c2ccccc2Sc2ccc(NC(=O)N3CCN(c4ccc(F)cc4)CC3)cc21,?,-0.1%,.,?,-97.5*
Cn1c(=O)n(C)c2cc(N3CCCCC3)c(NC(=O)Nc3ccc(Br)cc3)cc21,-15.4%,-5.4%,.,-21.8%,-33.3
C=C1CCC(O)C2(C)CCC3C(C)C(=O)OC3C12O (stereo not given),0.1%,4.6%,3.3%,i,?
COc1cc(NC(=O)CCn2c(=S)[nH]c3ccccc3c2=O)cc(OC)c1OC,-7.0%,-5.1%,.,i,-6.8
COc1cccc(NC(=O)N2CCc3nc(Nc4cc(Cl)cc(Cl)c4)ncc3C2)c1,?,1.6%,.,i,-66.7*
CN(C)c1cc[n+](CC[n+]2ccc(N(C)C)cc2)cc1,-2.6%,-1.0%,.,i,8.2
O=C(CCc1nc2ccccc2c(=O)[nH]1)N1CCN(S(=O)(=O)c2ccccc2Br)CC1,10µM*,-9.7%,.,?,-14.4
COc1ccc2c(c1O)-c1cc(O)cc3c1[C@@H](C2)N(C)CC3,-11.4%,.,.,-8.9%,.
C=C[C@@H]1c2ccccc2N(S(=O)(=O)c2ccc(C)cc2)[C@H](c2ccc(OC(C)=O)cc2)C1(C#N)C#N,?,3.8%,.,?,?
O=C(CNC(=O)c1cccc(S(=O)(=O)N2CCc3ccccc32)c1)Nc1ccc(F)c(F)c1F,-7.1%,0.2%,.,?,-39.2
O=C1/C(=C/c2ccco2)CCc2ccccc21,-11.9%,?,12.6µM*,i,-38.4
Cc1cc(Br)cn2c(Cc3cccc(Cl)c3)c(-c3ccco3)nc12,11.6%,-4.5%,.,36.0%,4.2
